Results reported in article PMC5540273 (PLoS ONE, 2017).

Legend:
Details in all cases: concentration: 1 μM, replicates: in singlicate; n = 1
TNIK = system: TNIK
TNK1 = system: TNK1
TNK2 = system: TNK2
TNNI3K = system: TNNI3K
TRKA = system: T1, TRKA
T1 construct: gene NTRK1

TRKB = system: TRKB
TRKC = system: T2, TRKC
T2 construct: gene NTRK3

TRPM6 = system: TRPM6
TSSK1B = system: TSSK1B
TSSK3 = system: TSSK3
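Further: KINOMEscan kinase panel screen.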

Structure (SMILES) | %Inh (TNIK) [%] | %Inh (TNK1) [%] | %Inh (TNK2) [%] | %Inh (TNNI3K) [%] | %Inh (TRKA) [%] | %Inh (TRKB) [%] | %Inh (TRKC) [%] | %Inh (TRPM6) [%] | %Inh (TSSK1B) [%] | %Inh (TSSK3) [%]
NC(=O)c1nnc2ccccc2c1N | 3 | 0 | 0 | 5 | 74 | 20 | 10 | 24 | 5 | 11
COc1cc2ncnc(Nc3ccc4nc(-c5ccccc5)[nH]c4c3)c2cc1OC.Cl [GW282450] | 0 | 0 | 9 | 14 | 48 | 0 | 0 | 38 | 0 | 21
CN(C)CCN(C)C(=O)c1cc(-c2ccncc2)c(-c2ccc(Cl)c(O)c2)o1.Cl.Cl [SB-710397] | 51 | 2 | 0 | 17 | 0 | 43 | 35 | 27 | 24 | 24
Cc1cccc(-c2nc(Nc3ccc4[nH]ncc4c3)c3ccccc3n2)n1 [GW857175] | 4 | 0 | 10 | 0 | 52 | 12 | 17 | 19 | 72 | 51
Cc1cc(N2Cc3ccccc3C2)nc(Nc2ccc(S(=O)(=O)N3CCOCC3)cc2)n1.Cl [GSK1669917] | 0 | 0 | 7 | 0 | 0 | 0 | 0 | 9 | 0 | 8
CC(C)(C)c1ccc(C(=O)Nc2cn3cc(-c4cccnc4)ccc3n2)cc1 | 25 | 0 | 17 | 0 | 10 | 11 | 1 | 0 | 0 | 0
CCn1c(-c2ccccn2)nc2cnccc21 [SB-736398] | 0 | 7 | 9 | 0 | 0 | 59 | 52 | 0 | 5 | 12
Cn1cncc1-c1ccc2ncnc(Nc3ccc(OCc4ccccc4)cc3)c2c1 [GW320571] | 0 | 0 | 29 | 23 | 45 | 0 | 0 | 0 | 29 | 16
Cc1csc(-c2nc(Nc3ccncc3)c3ccccc3n2)n1 [GW869640] | 50 | 21 | 0 | 18 | 44 | 12 | 22 | 44 | 0 | 23
Cc1ccc(NC(=O)Nc2cc(C(C)(C)C)nn2-c2ccccc2)cc1 [GSK1014915] | 0 | 0 | 15 | 21 | 0 | 28 | 26 | 24 | 2 | 14
Cl.Oc1ccc(-c2nc(-c3ccccc3)[nH]c2-c2ccncc2)cc1 [SB-428218] | 0 | 0 | 10 | 0 | 0 | 63 | 64 | 0 | 0 | 0
Cc1nnc(-c2ccc3occ(-c4ccc(S(C)=O)cc4)c3c2)[nH]1 (stereo not shown) | 5 | 0 | 0 | 15 | 28 | 0 | 43 | 1 | 0 | 2
Cc1ccccc1-n1cnc2c(N)ncnc21 [SKF-97510] | 0 | 0 | 7 | 0 | 0 | 0 | 0 | 66 | 0 | 0
O=C(Nc1ccc2c(c1)OCO2)NC1CCN(c2ccnc(Nc3ccc(F)cc3)n2)C1 (stereo not shown) [GSK1379724] | 0 | 16 | 10 | 0 | 0 | 19 | 57 | 8 | 0 | 18
Cc1cc(-c2ccc3c(c2)CC[C@@H](N[C@@H](C)c2ccccc2)C3)cnc1N.Cl [GW412617] | 45 | 0 | 12 | 27 | 82 | 10 | 8 | 16 | 37 | 19
COc1cc2nccc(Nc3ccc(NC(=O)c4ccc(C)cc4)c(O)c3)c2cc1OC.Cl [GW440132] | 0 | 26 | 48 | 4 | 36 | 0 | 0 | 5 | 3 | 18
O=C(Nc1n[nH]c2nc(-c3nccs3)c(Br)cc12)C1CCCC1 [SB-742609] | 1 | 2 | 4 | 6 | 0 | 59 | 24 | 0 | 8 | 0
CS(=O)(=O)c1ccc(-c2c(-c3ncn[nH]3)sc(N3CCOCC3)c2C#N)cc1 | 20 | 55 | 17 | 0 | 13 | 0 | 0 | 0 | 29 | 5
COc1cccc(-c2cc(-c3c[nH]nc3-c3ccccn3)ccn2)c1 [GW680338] | 71 | 0 | 0 | 9 | 38 | 0 | 11 | 0 | 0 | 11
Cn1ccc2ncnc(Oc3ccc(NC(=O)Nc4ccccc4)cc3)c21 | 3 | 0 | 0 | 0 | 4 | 0 | 15 | 0 | 0 | 0

Structure (SMILES) | %Inh (TNIK) [%] | %Inh (TNK1) [%] | %Inh (TNK2) [%] | %Inh (TNNI3K) [%] | %Inh (TRKA) [%] | %Inh (TRKB) [%] | %Inh (TRKC) [%] | %Inh (TRPM6) [%] | %Inh (TSSK1B) [%] | %Inh (TSSK3) [%]
Cc1cccc(-c2nc(C)cc(Nc3ccncc3)n2)n1 [GSK257997] | 0 | 0 | 28 | 0 | 39 | 0 | 0 | 24 | 3 | 17
Cl.NC(=O)c1cccc(Nc2nccc(Nc3ccc(Oc4cccc(Cl)c4)c(Cl)c3)n2)c1 [GW659008] | 2 | 77 | 29 | 4 | 0 | 0 | 0 | 13 | 0 | 4
Cc1cccc(-c2nc(Nc3cccc(C(N)=O)c3)c3ccccc3n2)n1 [GW876019] | 2 | 5 | 15 | 0 | 0 | 0 | 0 | 0 | 10 | 0
COc1cccc(NC(=O)NC2CCN(c3ccnc(Nc4ccc(F)cc4)n3)C2)c1 (stereo not shown) [GSK1379721] | 0 | 0 | 0 | 2 | 42 | 59 | 80 | 26 | 9 | 23
Fc1cc(Cl)ccc1Nc1ccnc2cc(I)ccc12 [GW551191] | 31 | 6 | 10 | 15 | 0 | 37 | 24 | 0 | 32 | 3
Fc1cccc(COc2nnc(-c3ccc4c(c3)CCO4)o2)c1 | 14 | 0 | 0 | 0 | 24 | 0 | 48 | 0 | 0 | 0
CCn1c(-c2cccnc2O)nc2cnccc21 [SB-736715] | 0 | 8 | 0 | 0 | 0 | 3 | 0 | 0 | 0 | 0
Cc1c(O)cccc1Nc1ccnc2ccc(C(F)(F)F)cc12.Cl [GW466413] | 0 | 0 | 17 | 0 | 9 | 0 | 31 | 0 | 0 | 1
O=C(Nc1n[nH]c2cc(-c3cccc(F)c3F)ccc12)C1CC1 [SB-733894] | 72 | 10 | 2 | 0 | 38 | 11 | 34 | 0 | 0 | 0
Cl.c1ccc(-c2n[nH]cc2-c2ccnc(-c3ccc(CN4CCOCC4)cc3)c2)nc1 [GW776245] | 30 | 42 | 0 | 0 | 0 | 0 | 0 | 0 | 0 | 0
Nc1nc(-c2nccs2)c(-c2ccnc3ccccc23)s1 [GW693542] | 10 | 0 | 24 | 4 | 0 | 0 | 23 | 4 | 16 | 79
O=C(O)COc1ncnc2cc(-c3ccc4[nH]ncc4c3)sc12 | 10 | 0 | 0 | 0 | 33 | 42 | 0 | 6 | 0 | 0
CC1=C(C(=O)Nc2cc3cn[nH]c3cc2F)C(c2ccc(C(F)(F)F)cc2)CC(=O)N1 (stereo not shown) [GSK429286] | 0 | 0 | 15 | 3 | 0 | 0 | 0 | 0 | 13 | 14
C[C@@H]1CCCCN1c1cc(-c2ccc3c(N)n[nH]c3c2)nc(N)n1 [GSK2258759] | 0 | 0 | 18 | 0 | 0 | 0 | 0 | 16 | 0 | 2
CC(=O)Nc1nc2cnc(Nc3cc(NC(=O)c4cccc(CCC#N)c4)ccc3C)nc2s1 | 7 | 0 | 9 | 7 | 0 | 6 | 5 | 3 | 2 | 0
CN1C(=O)C(Nc2ccc(Cl)c(C(=O)O)c2)=C(c2ccc(Cl)cc2)C1=O [SB-404290] | 13 | 13 | 0 | 0 | 0 | 0 | 22 | 10 | 0 | 0
COc1cc(Nc2nccc(N3CCC(NC(=O)Nc4cc(C)ccc4C)C3)n2)cc(OC)c1OC (stereo not shown) [GSK1379762] | 0 | 14 | 15 | 0 | 18 | 0 | 20 | 0 | 7 | 21
CCCc1ccc(S(=O)(=O)NC2CCN(c3ccnc(Nc4ccc(F)cc4)n3)C2)cc1 (stereo not shown) [GSK1379715] | 0 | 0 | 26 | 13 | 0 | 0 | 28 | 0 | 100 | 15
COc1ccc(Nc2nccc(NCCNC(=O)Nc3ccccc3F)n2)cc1 [GSK1379901] | 0 | 0 | 31 | 14 | 0 | 0 | 18 | 11 | 0 | 7
O=S(=O)(c1ccc(-c2ccnc3[nH]ccc23)cc1)N1CCCC1 [GSK846226] | 0 | 0 | 9 | 3 | 69 | 0 | 0 | 26 | 10 | 18
